In all, about 69,000 compounds went through this assay and about 8,600 (12%) showed an effect of 50% or more. For the sample, strong results were picked, then their nearest neighbours and some compounds at random.
tested on: Plasmodium berghei; test: Screen against P. berghei liver stage (PbLuc), transformed with Luciferase, at 10uM; assay type: functional, HepG2; settings: tested at 10 uM

| SMILES | INHIBITION [%] |
| --- | --- |
| O=C(COc1ccccc1)NCC1CCN(Cc2ccsc2)CC1 | 27 |
| Cn1cc(CNC2CC3(CCN(CC4CC4)CC3)c3ccccc32)cn1 (stereo unspecified) | -40.4 |
| CCc1nc(CNC(C)(CO)C2CCCCC2)no1 (stereo unspecified) | 37.4 |
| N#Cc1c(F)cccc1Nc1cnn(CC(N)=O)c1 | 65.4 |
| CCN1CCN(c2ccc(C(=O)NCc3cc(C)no3)cc2F)CC1 | 11.7 |
| N#Cc1ccc(OC2CCN(C(=O)c3ccccc3Cl)CC2)nc1 | 7.44 |
| c1ccc(-c2nc(CN3CCOC(Cn4cccn4)C3)cs2)cc1 (stereo unspecified) | -6.04 |
| Cc1oncc1C(=O)N1CC2CC1(C(=O)N1CCCC1)C2 | -15.9 |
| COCCN(C)Cc1ccc(OC)c(OC(F)F)c1 | 26.8 |
| Cc1noc([C@]23COC[C@H]2CN(C(=O)Cc2ccsc2)C3)n1 | 38.5 |
| O=C(NCC1CCC1)c1ccnc(-n2ccnc2)c1 | -13.6 |
| CCc1n[nH]c(C(=O)N2CCC3(CCCN(CCOC)C3=O)C2)c1C (stereo unspecified) | 41.2 |
| CN1C(=O)C2(CCN(CCO)C2)c2ccccc21 (stereo unspecified) | 34.7 |
| O=c1c2sccc2nc2n1CCN(Cc1cccs1)CC2 | -3.41 |
| COc1cc(N2C[C@H](C(=O)NC3CC3)[C@@H]3CCO[C@@H]3C2)ncn1 | 12.7 |
| CCOCC(=O)N1CCc2nc(C)nc(NC(C)C)c2CC1 | 32.1 |
| Cc1nc(C(=O)N2CCCC(c3nc(C(C)C)cs3)C2)c[nH]1 (stereo unspecified) | 8.12 |
| Cc1cnn(CC2CN(CC(=O)NCc3ccco3)CCO2)c1 (stereo unspecified) | 11.2 |
| CN(C)c1ncc(CN2CCCC(Nc3ccc4c(c3)OCCO4)C2)s1 (stereo unspecified) | -0.217 |

| SMILES | INHIBITION [%] |
| --- | --- |
| CCn1cc2[nH]c(OC)c(CNC(=O)CCC3CCCC3)cc-2c1=O | 34.4 |
| Cc1csc(CCNC(=O)NC(C)Cn2cccn2)n1 (stereo unspecified) | -7.31 |
| CN1CCC(CCNC(=O)N2CCN(Cc3ccon3)CC2)CC1 | 23.5 |
| COCCC(=O)NC1CCN(CC2(c3cccc(F)c3)CCCC2)CC1 | 12.3 |
| CCc1ccc(NC(=O)CC2Cn3ncnc3NC2=O)cc1 (stereo unspecified) | -4.76 |
| CSCC(=O)N1CCc2c(cnc(C)c2-c2noc(-c3cc[nH]n3)n2)C1 | 12.1 |
| CCc1nc(C2CCCN2C(=O)c2ccc(N3CCCC3)nn2)no1 (stereo unspecified) | 23.5 |
| COc1cc(N2C[C@@H]3COC[C@]3(COc3ncccc3F)C2)ncn1 | 73 |
| COc1ccc(CN(C)[C@@H]2COC[C@H]2c2ccc(F)cc2)c(OC)c1 | 59.9 |
| CCn1ccnc1CN1CCCC1Cn1cc(C)cn1 (stereo unspecified) | -53.5 |
| CN1CCCC1CNC(=O)CCOc1ccc(Cl)cc1 (stereo unspecified) | -11.98 |
| CSCC(=O)N1CCC2(CC1)c1ccccc1CC2O (stereo unspecified) | 65.1 |
| CN(Cc1ccc(-n2cccn2)cc1)CC1CCCN1c1cccnn1 (stereo unspecified) | 9.64 |
| CC(Cn1cccn1)NC(=O)CCC(=O)c1cccs1 (stereo unspecified) | -13.5 |
| Cc1nn(C)c(C)c1CC(=O)N1CCCC(CNS(C)(=O)=O)C1 (stereo unspecified) | 50.2 |
| CN(CCCO)C(=O)c1ccc2c(c1)nc(N1CC[C@H](O)C1)n2C | -17.7 |
| O=C(O)Cc1nc2nccc(-c3ccc(F)cc3)n2n1 | 11.5 |
| CCn1nc(C)cc1C(=O)N1CCC(Nc2ccc(C)nn2)CC1 | 57.7 |
| O=C(C1CC1)N1CCC(Oc2ccccc2Cl)CC1 | 88.1 |

| SMILES | INHIBITION [%] |
| --- | --- |
| Cc1nn(CC(C)C)c(N(C)C)c1CNCc1ccccc1CO | -21.8 |
| NCc1cnn(-c2ccccc2C(=O)NCCc2ccccn2)c1 | 24.4 |
| Cc1ccc(CC(=O)N2CCC(Nc3cccnn3)CC2)s1 | -58.0025 |
| CC(CNC(=O)c1ccc(F)cc1I)N1CCCC1 (stereo unspecified) | 55.8 |
| CCn1ncnc1CN1CCc2[nH]cnc2C1Cc1ccccc1 (stereo unspecified) | -56.1 |
| CC(=O)N1CCC2(C1)CN(C(=O)C1CCOC1)C2 (stereo unspecified) | 9.97 |
| Cc1nc(CN2C(=O)CC[C@H]3[C@@H]2CCN3C(=O)c2ccsc2)cs1 | 4.55 |
| Cc1cn2c(n1)CCC(NC(=O)c1ccc(S(C)(=O)=O)o1)C2 (stereo unspecified) | 42.3 |
| CN(C)C(=O)CCCn1ccc(NC(=O)NCc2cccc(F)c2)n1 | 13.8 |
| Cc1nnc(C(C)Nc2cccc(COCCc3ccccc3)c2)o1 (stereo unspecified) | 19.7 |
| O=C(NCC1CC1)C1CSCN1S(=O)(=O)c1cc(F)cc(F)c1 (stereo unspecified) | 27.7 |
| CN(C)c1ncccc1CNC(=O)NCC(c1cccs1)N(C)C (stereo unspecified) | 23.2 |
| N#Cc1cccc(CN2Cc3nccn3CC(CN3CCCC3)C2)c1 (stereo unspecified) | -13 |
| CCN(CC)CCNC(=O)c1cc(OC)c2ccoc2c1 | 31.1 |
| O=C(C1CC1)N1CCC2(CCCN2Cc2ccc(F)cc2)CC1 | 13.7 |
| CCc1nc2n(n1)CC(NCC(=O)Nc1cc(C)nn1C)CC2 (stereo unspecified) | 5.03 |
| COCCN1CCN(C(=O)C(c2cccc(F)c2)N(C)C)CC1 (stereo unspecified) | 41.5 |
| CN1[C@H](Cn2cccn2)C[C@@H]2CN(Cc3cccs3)CC[C@@H]21 | 28.3 |
